Records with an inconclusive call do not appear. Activity calls are given as the source filed them. Calls come from the whole dose curve; as a rule, active = well fitted cell-killing curve with a large enough effect; inconclusive = small, poorly fitted or top-dose-only effect, or effect the other way; inactive = no such curve, though single readings can be large or run the other way.
Assay: Viability qHTS for spleen associated tyrosine kinase inhibitor (SYKi) drug resistant MV4-11 cells (AID 1963824); note: nearly all actives have a fitted effect of over 35% in size
Details: SYKi-resistant MV4-11 viability, CellTiter-Glo, 72 h; series mostly up to 45 µM
Summary of the method: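 SYK-inhibitor-resistant MV4-11 AML cells were seeded at 500 per well onto compound and cultured 72 hours (37 °C, 5% CO2). CellTiter-Glo was then added, and after 10 min at room temperature, luminescence gave viability.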
Potency is the fitted concentration of half-maximal effect.

Q: For `C=CC(=O)N[C@H]1CCOC[C@H]1Nc1ncc2cc(-c3c(Cl)c(OC)cc(OC)c3Cl)ccc2n1`, which Potency is on record?
A: Its Potency is 20.9 µM (active).

Q: Which Potency does the source give for `C/C=C/C=C/C=C/C(=O)N(C)C(C(=O)NC(C)C(=O)N1CCCC1C(N)=O)C(C)C` (centres undefined) here?
A: The Potency was “inactive”.

Q: Which Potency does the source give for `C/C=C(\C)C(=O)OC1C2(O)CC3=C4CC(=O)OC(c5ccoc5)C4(C)CCC3C(C)(C2=O)C(C(OC(C)=O)C(=O)OC)C1(C)C` (centres undefined) here?
A: The Potency was 4.85 µM (active).

Q: With `COc1ccc(N2CCN(C(=O)c3cc4c(s3)-c3ccccc3S(=O)(=O)C4)CC2)cc1` as the molecule, how does the Potency read?
A: The Potency was “inactive”.

Q: Which Potency does the source give for `CN(C)C(=O)NC1(c2ccccc2)CCN(CCC[C@]2(c3ccc(Cl)c(Cl)c3)CCCN(C(=O)c3ccccc3)C2)CC1` here?
A: The Potency was 4.11 µM (active).

Q: Which Potency does the source give for `CN(C)CCN(Cc1ccc(-c2ccc(CNCCc3ccccc3)cc2)cc1)C(=O)CCC1CCCC1` here?
A: The Potency was 0.92 µM (active).

Q: For `C=C(COC(=O)C(C)C)C1Oc2cc(C(C)=O)ccc2C1OC(=O)C(C)C` (centres undefined), which Potency is on record?
A: Its Potency is “inactive”.

Q: For `C=C(C(=O)OC)C1C(O)CC2(C)C(=O)CCC(O)(CO)C2C1O` (centres undefined), which Potency is on record?
A: The Potency was “inactive”.

Q: With `COc1cccc(-c2ccc([C@@H](Oc3cc(-c4ccc(C[C@H](N)C(=O)O)cc4)nc(N)n3)C(F)(F)F)cc2)c1` as the molecule, how does the Potency read?
A: The Potency was 20.6 µM (active).

Q: With `O=C1Cc2c([nH]c3ccc(Br)cc23)-c2ccccc2N1` as the molecule, how does the Potency read?
A: Its Potency is 5.8 µM (active).

Q: With `COC(=O)C(C)C1CCC2(C)C(=O)C=CC(C)(O)C2C1O` (centres undefined) as the molecule, how does the Potency read?
A: Its Potency is “inactive”.

Q: With `CN(C/C=C/c1ccccc1)Cc1cccc2ccccc12` as the molecule, how does the Potency read?
A: The Potency was “inactive”.

Q: With `O=C(NO)c1ccc(CC(=O)N(CCO)c2ccccc2)cc1` as the molecule, how does the Potency read?
A: Its Potency is 16.4 µM (active).

Q: Which Potency does the source give for `c1ccc(-c2cnc(Nc3ccc(OCCN4CCCC4)cc3)s2)cc1` here?
A: Its Potency is 0.0206 µM (active).

Q: With `C=C1C(=O)O[C@@H]2C[C@]3(C)[C@@H](CCC(C)=O)[C@@H]3C[C@H]12` as the molecule, how does the Potency read?
A: Its Potency is 18.4 µM (active).

Q: Which Potency does the source give for `O=C(/C=C/c1ccc(O)cc1)OC[C@H]1O[C@@H](OC(=O)/C=C/c2ccccc2)[C@H](O)[C@@H](O)[C@@H]1O` here?
A: Its Potency is “inactive”.

Q: For `Cc1cc2sc(NC(=O)Cc3ccccc3)nc2cc1Cl`, which Potency is on record?
A: Its Potency is “inactive”.

Q: For `COC(=O)C[C@H]1C(C)(C)[C@H](OC(C)=O)C2CC3=C4CC(=O)O[C@@H](c5ccoc5)[C@]4(C)CCC3[C@@]1(C)C2=O` (some centres undefined), which Potency is on record?
A: Its Potency is 3.55 µM (active).

Q: With `C=C1C(=O)OC2CC(C)C(CCC(C)O)=CCC12` (centres undefined) as the molecule, how does the Potency read?
A: Its Potency is 7.31 µM (active).

Q: With `CC(C)(C)n1nc(Cc2cccc([N+](=O)[O-])c2)c2c(N)ncnc21` as the molecule, how does the Potency read?
A: Its Potency is 5.17 µM (active).

Q: Which Potency does the source give for `NCCCNc1ccc(Nc2nccc(Nc3cc(C4CC4)[nH]n3)n2)cc1` here?
A: Its Potency is 0.164 µM (active).

Q: For `CN(C)c1nc(NC2CCC(NC(=O)c3ccc(F)c(F)c3)CC2)nc2ccccc12` (centres undefined), which Potency is on record?
A: Its Potency is 0.82 µM (active).

Q: With `O[C@@](Cc1ncc(CC2(C(F)(F)F)CC2)[nH]1)(c1ccc(-n2cccn2)cc1)C(F)(F)F` as the molecule, how does the Potency read?
A: The Potency was 14.6 µM (active).

Q: With `CC1=CC2C(CC1OC1OC(CO)C(O)C(O)C1O)C(C)CC(=O)C2C(C)C` (centres undefined) as the molecule, how does the Potency read?
A: The Potency was “inactive”.

Q: With `C=C1C(=O)O[C@@H]2[C@H]3C(C)=CC(=O)C3=C(C)[C@@H](OC(=O)/C(C)=C\C)[C@H](O)[C@@H]12` as the molecule, how does the Potency read?
A: Its Potency is 1.43 µM (active).

Q: With `CC(C)CC(=O)OC1OC=C(CO[C@@H]2O[C@H](CO)[C@@H](O)[C@H](O)[C@H]2O)C2CC(O)C(O)(CO)C12` (some centres undefined) as the molecule, how does the Potency read?
A: Its Potency is “inactive”.

Q: For `CC1(C)CC[C@]2(C(=O)O[C@@H]3O[C@H](CO)[C@@H](O)[C@H](O)[C@H]3O)CC[C@]3(C)C(=CCC4[C@@]5(C)C[C@@H](O)[C@H](O)[C@@](C)(CO)C5CC[C@]43C)C2[C@@H]1O` (some centres undefined), which Potency is on record?
A: The Potency was “inactive”.

Q: With `C[C@]1(O)CC[C@@H]2C(C(=O)O)=CO[C@@H](O[C@@H]3O[C@H](COC(=O)c4ccc(O)cc4)[C@@H](O)[C@H](O)[C@H]3O)[C@@H]21` as the molecule, how does the Potency read?
A: The Potency was “inactive”.

Q: For `COc1c2c(c(C)c3c1C(=O)OC3)OC1(C)CC(O)C(C(C)(C)O)C(C)(CCC(=O)O)C1C2` (centres undefined), which Potency is on record?
A: Its Potency is 3.17 µM (active).

Q: Which Potency does the source give for `Cc1cccc(N(C)C(=S)Oc2ccc3c(c2)CCC3)c1` here?
A: The Potency was 18.4 µM (active).

Q: Which Potency does the source give for `COC(=O)C1=CO[C@@H](O[C@@H]2O[C@H](CO)[C@@H](O)[C@H](O)[C@H]2O)C2C1C(=O)C[C@H]2C` (some centres undefined) here?
A: The Potency was “inactive”.

Q: With `C1CCC[C@H]2CCCN3CC[C@@H](CCCCCC[C@@H]4CCCN5CC[C@@H](CC1)O[C@@H]45)O[C@@H]23` as the molecule, how does the viability, % of control read?
A: The viability, % of control was 87.9% [at 0.177 µM] (inactive).

Q: For `FC(F)(F)c1ccc(/C=C/c2nc(COc3ccc(CCCCn4ccnn4)cc3)co2)cc1`, which Potency is on record?
A: Its Potency is 0.0263 µM (active).

Q: For `Cc1ccc(-n2nc(C(C)(C)C)cc2NC(=O)Nc2cc(COc3cccnc3)[nH]n2)cc1`, which Potency is on record?
A: The Potency was 0.146 µM (active).

Reference: PubChem BioAssay (NCATS)
